Here are results for 25 compounds from PubChem BioAssay (NCATS).

Assay [1] can be described thus: P-glycoprotein substrates identified in KB-3-1 adenocarcinoma cell line, qHTS therapeutic library screen (AID 1346986). Further: nearly all actives have a fitted effect of over 60% in size. The method in brief: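 Compounds were tested in dose-response against KB-3-1 and KB-8-5-11 cells at 37 degree C for 72 h, and viability was measured by luminescence. AC50 values came from curve fitting with class-based activity calls.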
The nature of assay [2]: P-glycoprotein substrates identified in KB-8-5-11 adenocarcinoma cell line, qHTS therapeutic library screen (AID 1346987). Further: nearly all actives have a fitted effect of over 65% in size. On activity change, negative = cytotoxicity: series mostly up to about 44 µM; on the % scale 0 is the no-effect control and ±100 the full control effect. The method in brief: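 KB-8-5-11: colchicine-selected sub-line of KB-3-1 over-expressing P-gp; assay medium lacked colchicine. 72 h drug exposure at 37 degree C, CellTiter-Glo.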
For orientation: qHTS replaces the single test concentration by a dilution series.

The subject of assay [3] is Zika virus NS2B-NS3 protease (unlinked complex). In words: Primary screen GU Rhodamine qHTS for Zika virus inhibitors: Unlinked NS2B-NS3 protease assay (AID 1347159). Further: nearly all actives have a fitted effect of over 60% in size. Further: potency means the concentration at half of the fitted maximal effect. On activity change, negative = inhibition: on the % scale 0 is the no-effect control and ±100 the full control effect. An outline of the steps: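 Noncovalent NS2B hydrophilic domain/NS3 protease complex (25 nM final) in 10 mM Tris-HCl pH 8.0, 0.01% Tween 20, preincubated 15 min with compounds (up to 114 microM), then 1.5 microM Rhodamine110 substrate. Fluorescence change over 15 min fitted to 4-parameter Hill.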

The test system of assay [4] is Zika virus NS2B-NS3 protease (linked construct). In words: Primary screen NINDS Rhodamine qHTS for Zika virus inhibitors (AID 1347160). Further: nearly all actives have a fitted effect of over 55% in size. Further: potency means the concentration at half of the fitted maximal effect. On activity change, negative = inhibition: on the % scale 0 is the no-effect control and ±100 the full control effect. An outline of the steps:
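Purified NS2B-NS3 protease with the NS2B hydrophilic domain joined by a flexible linker (25 nM) in 10 mM Tris-HCl pH 8.0, 0.01% Tween 20, preincubated 15 min at RT with compound; Rhodamine110 peptide substrate 1.5 µM; fluorescence change over 15 min; 4-parameter Hill fit.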

Inconclusive results are not listed. Activity calls are given as the source filed them. The call rests on the fitted dose curve; in most records, active means well fitted curve in the direction sought with a large enough effect; inconclusive means small, poorly fitted or top-dose-only effect, or another doubt; inactive means no such curve, though single readings can be large; an effect the other way counts as inactive or inconclusive. Where a SMILES comes first, the peptide text is derived from it. The star is where a group is joined. βNA = c1ccc2cc(N*)ccc2c1; Cbz = O=C(OCc1ccccc1)*

With `CC1(C)CC2C(O)C3=C(CC(C)(O)C2C1)C(=O)OC3` (stereo not given), the Potency entry in assay [1], in assay [2], in assay [3] and in assay [4] was “inactive” in each case.
With `CC(C)CC(NC(=O)OCc1ccccc1)C(=O)NC(CC(C)C)C(=O)NC(CCC(=O)O)C(=O)Nc1ccc2ccccc2c1` (stereo not drawn) (Cbz-Leu-Leu-Glu-βNA; configuration not given here), the Potency entry in assay [1] and in assay [2] was “inactive” in each case. Moreover, the Potency in assay [3] and in assay [4] was 11.2 µM (active) in each case.
Turning to `Cc1occc(=O)c1O[C@@H]1O[C@H](CO[C@@H]2OC[C@](O)(CO)[C@H]2O)[C@@H](O)[C@H](O)[C@H]1O`, the Potency entry in assay [1], in assay [2], in assay [3] and in assay [4] was “inactive” each time.
`COC(=O)C1=CO[C@@H](O[C@@H]2O[C@H](CO)[C@@H](O)[C@H](O)[C@H]2O)[C@@H]2C(CO)=CC[C@H]12`: the Potency result in assay [1], in assay [2], in assay [3] and in assay [4] was “inactive” in each case.
As to `C=C[C@@](C)(CCC=C(C)C)O[C@@H]1O[C@H](CO[C@@H]2OC[C@H](O)[C@H](O)[C@H]2O)[C@@H](O)[C@H](O)[C@H]1O`, the Potency result in assay [1], in assay [2], in assay [3] and in assay [4] was “inactive” each time.
Regarding `CCC(C)C(=O)O[C@H]1C[C@](C)(O)[C@]23OC(C)(C)[C@H](C[C@H](OC(=O)c4ccccc4)[C@]2(COC(C)=O)[C@H]1OC(=O)C(C)CC)[C@H]3OC(C)=O` (stereo not given in full), the Potency entry in assay [1], in assay [2], in assay [3] and in assay [4] was “inactive” in each case.
In the case of `O=C(O)/C=C/c1ccc(O[C@@H]2O[C@H](CO)[C@@H](O)[C@H](O)[C@H]2O)cc1`, the Potency entry in assay [1], in assay [2], in assay [3] and in assay [4] was “inactive” in each case.
Consider `COC(=O)C1=CO[C@@H](O[C@@H]2O[C@H](CO)[C@@H](O)[C@H](O)[C@H]2O)[C@@H]2[C@@H](C)[C@@H](OC(=O)/C=C/c3ccccc3)[C@@H](O)[C@H]12`, for which the Potency entry in assay [1], in assay [2], in assay [3] and in assay [4] was “inactive” each time.
With `CC1(C)CC[C@]2(C(=O)O)CC[C@]3(C)C(=CCC4[C@@]5(C)C[C@@H](O)[C@H](O)[C@@](C)(CO)C5[C@H](O)C[C@]43C)[C@@H]2C1` (stereo not given in full), the Potency result in assay [1], in assay [2], in assay [3] and in assay [4] was “inactive” each time.
As for `C[C@@H]1[C@H](O)[C@@H]2OC(=O)C3=C2[C@H](CCC3)[C@@]12C[C@@H](c1ccoc1)OC2=O`, the Potency entry in assay [1], in assay [2], in assay [3] and in assay [4] was “inactive” each time.
As to `CC(=O)O[C@@H]1[C@@H](O)[C@H](C)O[C@@H](O[C@H]2[C@@H]3C=CO[C@@H](O[C@@H]4O[C@H](CO)[C@@H](O)[C@H](O)[C@H]4OC(C)=O)[C@@H]3[C@@]3(CO)O[C@@H]23)[C@@H]1OC(=O)/C=C/c1ccc(O)cc1`, the Potency result in assay [1], in assay [2], in assay [3] and in assay [4] was “inactive” each time.
Regarding `COc1ccnc(CCc2nc3ncccc3[nH]2)c1`, the Potency result in assay [1], in assay [2], in assay [3] and in assay [4] was “inactive” throughout.
In the case of `C=C(CO)C(=O)O[C@H]1C[C@@]23O[C@@H]2CC/C(=C/[C@H]2OC(=O)C(=C)[C@H]12)CO[C@H]3O`, the Potency entry in assay [1], in assay [2], in assay [3] and in assay [4] was “inactive” in each case.
Regarding `C=C1CC23CC(=O)C4C(CO)(CO)CCCC4(C)C2CCC1C3` (stereo not given), the Potency entry in assay [1], in assay [2], in assay [3] and in assay [4] was “inactive” in each case.
For `Nc1ncnc2c1C(=O)N(c1ccc(C3CCC(CC(=O)O)CC3)cc1)CCO2` (stereo not given), the Potency entry in assay [1], in assay [2], in assay [3] and in assay [4] was “inactive” each time.
For `CN(C)c1ccc(C2O[C@@H](c3ccccc3)C[C@H](c3ccccc3)O2)cc1` (stereo not given in full), the Potency entry in assay [1], in assay [2], in assay [3] and in assay [4] was “inactive” in each case.
As for `CCc1nn(CCO)c(CC)c1Oc1cc(C#N)cc(C#N)c1`, the Potency result in assay [1], in assay [2], in assay [3] and in assay [4] was “inactive” each time.
Consider `CC(C)=CCC[C@](C)(O[C@@H]1O[C@H](CO[C@@H]2O[C@@H](CO)[C@H](O)[C@H]2O)[C@@H](O)[C@H](O)[C@H]1O)[C@H]1CC[C@]2(C)[C@@H]1[C@H](O)C[C@@H]1[C@@]3(C)CC[C@H](O[C@@H]4O[C@H](CO)[C@@H](O)[C@H](O)[C@H]4O[C@@H]4O[C@H](CO)[C@@H](O)[C@H](O)[C@H]4O)C(C)(C)[C@@H]3CC[C@]12C`, for which the Potency result in assay [1], in assay [2], in assay [3] and in assay [4] was “inactive” in each case.
As for `CC(=O)O[C@@H]1[C@H](O[C@@H]2O[C@H](CO)[C@@H](O)[C@H](O)[C@H]2O)[C@@H](O[C@@H]2O[C@@H](C)[C@H](O)[C@@H](O[C@@H]3O[C@H](CO)[C@@H](O)[C@H](O)[C@H]3O)[C@H]2O)[C@H](OC(=O)[C@]23CCC(C)(C)C[C@H]2C2=CCC4[C@@]5(C)C[C@H](O)[C@H](O[C@@H]6O[C@H](C(=O)O)[C@@H](O)[C@H](O)[C@H]6O)[C@@](C)(C(=O)O)C5CC[C@@]4(C)[C@]2(C)CC3)O[C@@H]1C` (stereo not given in full), the outcome in assay [1] was “inactive [at 9.29 µM]”. In addition, the activity change, negative = cytotoxicity in assay [2] was 8.71% [at 9.29 µM] (inactive). The activity change, negative = inhibition in assay [3] is 16.2% [at 19.1 µM] (inactive). Moreover, the Potency entry in assay [4] is “inactive”.
In the case of `Cc1cn(C[C@H](N)C(=O)O)c(=O)n(Cc2ccsc2C(=O)O)c1=O`, the Potency entry in assay [1], in assay [2], in assay [3] and in assay [4] was “inactive” throughout.
Regarding `CC1(C)COC(=O)[C@@H]1O[C@@H]1O[C@H](CO)[C@@H](O)[C@H](O)[C@H]1O`, the Potency entry in assay [1], in assay [2], in assay [3] and in assay [4] was “inactive” each time.
Regarding `CC1=CC(=O)[C@]2(O[C@@H]3O[C@@H](C)[C@H](O)[C@@H](O)[C@H]3O)C=CO[C@@H](O[C@@H]3O[C@H](CO)[C@@H](O)[C@H](O)[C@H]3O)[C@H]12`, the Potency entry in assay [1], in assay [2], in assay [3] and in assay [4] was “inactive” throughout.
With `N#Cc1ccc(C2CCCc3cncn32)cc1` (stereo not given), the Potency entry in assay [1], in assay [2], in assay [3] and in assay [4] was “inactive” throughout.
Regarding `C[C@H]1CC(=O)C2=C(C1)C(O)C(O)[C@@]1(O)[C@H]2C(=O)c2cccc(O)c2[C@@H]1O` (stereo not given in full), the Potency result in assay [1], in assay [2], in assay [3] and in assay [4] was “inactive” throughout.
With `CC(=O)O[C@@H]1CC2C(C)(C)C(=O)C=C[C@]2(C)C2CC[C@]3(C)C(=CC(=O)[C@@H]3c3ccoc3)[C@@]21C` (stereo not given in full), the Potency result in assay [1], in assay [2], in assay [3] and in assay [4] was “inactive” each time.
